Whole data set: some 33,000 sequences, median “E-score (-0.5 to 0.5)” near -0.016, cut for the highest 2% near 0.31. The full list was thinned out, with the highest values kept by preference.
The sequences below were run against Cst6 (UniProt P40535) (assay: PBM E-score (8-mer binding enrichment) (E-score (-0.5 to 0.5)); higher = stronger / more preferred TF binding). Conditions: protein concentration: 200 nM; construct: GST-DNA-binding domain.
Protocol: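 Universal 'all 10-mer' protein binding microarrays (Agilent AMADID 015681) probed with GST-tagged S. cerevisiae TFs (full-length or DBD) made by in vitro transcription/translation (PURExpress), about 100-200 nM. Bound TF was detected with fluorescent anti-GST. Each ungapped 8-mer (which stands for itself and its reverse complement) is scored by the PBM enrichment score (E-score), a modified Wilcoxon-Mann-Whitney statistic from -0.5 to +0.5, computed with the Universal PBM Analysis Suite. Scale: above 0.35 generally sequence-specific binding.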

UniProt P40535, sequence (P40535 whole entry, the tested form may be a part): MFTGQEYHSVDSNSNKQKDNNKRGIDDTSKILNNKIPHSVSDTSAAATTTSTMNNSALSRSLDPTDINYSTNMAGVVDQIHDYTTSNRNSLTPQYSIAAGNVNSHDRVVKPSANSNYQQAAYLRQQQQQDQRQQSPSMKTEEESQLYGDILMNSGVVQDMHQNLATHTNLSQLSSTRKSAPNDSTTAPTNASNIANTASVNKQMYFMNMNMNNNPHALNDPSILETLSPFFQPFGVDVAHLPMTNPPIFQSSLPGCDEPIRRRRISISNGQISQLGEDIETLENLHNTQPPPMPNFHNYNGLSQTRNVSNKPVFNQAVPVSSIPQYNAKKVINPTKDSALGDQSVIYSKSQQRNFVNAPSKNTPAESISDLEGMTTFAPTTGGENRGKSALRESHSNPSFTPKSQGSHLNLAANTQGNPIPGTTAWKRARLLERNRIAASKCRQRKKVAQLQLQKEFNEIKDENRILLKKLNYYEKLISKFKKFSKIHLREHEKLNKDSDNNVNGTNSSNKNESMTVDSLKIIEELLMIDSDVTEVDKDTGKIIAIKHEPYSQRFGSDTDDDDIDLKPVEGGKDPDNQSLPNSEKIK

Sequence	PBM E-score
GATGAGAC	0.0611
CACAGGAA	-0.0714
ACCCTGCT	-0.34
CGGCAACG	0.0207
AGTGACGA	0.399
AGCGGCAT	0.273
ACCGACGG	-0.0433
CGTCACGA	0.449
CGTCATCA	0.487
GATTAAAA	0.242
GAATAAAA	0.216
AACGTACT	0.0968
ACATCACT	0.401
CAGTCATA	0.123
AAGTCAGT	0.0407
ACTCAAAC	0.158
CGGCGTCA	0.34
CGACAAAA	0.163
TGCCTAAA	0.0602
GGTGACGA	0.463
ATTATTTA	0.305
TCGGACAA	0.0914
TATATACA	0.161
CTCCCACC	-0.335
CATGACGG	0.38

Sequence	PBM E-score
GGTATTTA	0.0257
AAGCAAAC	0.0375
CGCTGACG	0.384
ATTTGTTA	0.22
CGAGGCGC	0.188
ACTCTTGA	-0.103
CACCTGGA	-0.135
CCGGCGTC	-0.0641
AGAACAAT	0.25
CGTAATCA	0.427
GTCACCGA	0.426
AGATGATC	0.0705
ATGCGGCG	0.343
AGAGGTTC	-0.11
CGTTCTTA	0.0793
ATGTCGTG	0.0262
GAGACATA	-0.00422
AGACCTCA	0.022
ATAACGTC	0.38
CGACGGCA	-0.00873
CCTGACGC	-0.0402
ACTGTGTA	-0.043
ACTCATCA	0.00088
CAAATGAC	0.248
AGACGTCG	-0.103

Sequence	PBM E-score
CATCCAGC	-0.0585
ACGTTATA	0.31
ACGGCAAG	0.0822
GCGCAGCC	-0.38
CGACCGGA	-0.305
TGTCAACA	0.184
CATAGACC	-0.13
CAAAAAAG	0.254
TGACGGCA	0.371
TAGTACAA	-0.00017
ATCTCATG	-0.00941
AAAGATCT	-0.0274
TCTCATCA	0.181
GTGACCTA	0.192
AATCACCC	-0.00614
ATCATGAG	0.146
CTAATTTC	0.128
CCGTAAAG	0.00566
GCGGCACA	0.176
CGATATCA	0.145
CTTTGGGC	-0.163
CGTAATAC	0.366
CAAGTCTC	-0.247
CCGTCATC	0.385
ACGCCGTC	0.389

Sequence	PBM E-score
CACGCTGC	-0.246
ATGCCGTA	0.372
CAGCCCAG	-0.383
AACATAAT	0.246
CATTTAGA	0.136
AAACGCAA	0.254
ATGACAGG	0.0675
CAACGTTC	-0.13
ACCTTGTA	0.0757
CTGGAGCA	-0.0734
GATATATA	0.304
CGAACGAG	-0.108
AAGTGACC	-0.131
ATCGTCTC	-0.0844
CCTCGTCC	-0.35
GGTGACCA	-0.0455
AATTAATC	0.197
GGCGATTA	0.188
AAAAGAGG	-0.121
AGAAAAAT	0.17
CGCTGGAC	-0.297
TCGCGACA	-0.202
ATCACCAC	0.244
AGGTCATA	0.168
ATAACGTG	0.213

Sequence	PBM E-score
ACATCACC	0.417
GCCAAAAC	0.00644
GTCAGTGA	0.308
AAAAGTGG	0.112
ACTCACCA	0.043
TCGAACCA	-0.0349
CCAGCTCC	-0.29
CAGCGTCA	0.279
ACGGCTCC	0.256
ATTGATTA	0.308
AGGACGCA	-0.209
AGGAGACA	-0.0509
CGACGGCG	0.257
AATAATGT	0.181
CGTTAGAA	0.101
AATTATTG	0.252
CATGCGGC	0.33
AGATGTAA	0.27
GGAAAACC	-0.0924
AATTAATA	0.39
GTAACCAC	-0.0805
ACCTAGGG	-0.159
GAATGTGC	0.07
AATTGTCG	0.0471
CTCCTCAG	-0.231

Sequence	PBM E-score
CGTCACTC	0.445
CAAAATTA	0.233
CTGATGTC	0.287
CACAGTGC	-0.024
AACCTTCG	0.0222
TGCCTTAA	-0.0513
ATACGGTG	0.104
AGTCCCTG	-0.223
AATATTGG	0.0316
GAAAGGTC	-0.196
CACTGACA	0.08
GGACAAAA	0.106
AGAACGGG	-0.0993
TGACAACA	0.346
TGATATAA	0.323
GGGGCTTA	-0.346
GTCACCAA	0.315
AGATGACT	0.0398
CGTCATGC	0.472
AGCCAAAG	-0.114
ATTACGGA	0.154
AAACGTAG	-0.0946
CTTCGAAG	-0.21
CCAGGGCC	-0.39
GGACGTCC	-0.128

Sequence	PBM E-score
ATGAAATC	0.314
CAATATAG	0.0707
ACTACCTC	0.0105
TAGCAGAA	0.107
ATGCCGTC	0.323
GAAGCTGC	-0.117
CACGTCTC	-0.097
GCACTCTA	-0.0783
ATAGCGGA	-0.107
AGCTAAGC	-0.156
GAAATAAC	0.148
ACGGCGAC	0.217
CCGCGTCG	0.0654
AACGCCGT	0.373
ACCTTCAA	-0.00754
TAACGTAA	0.452
ACGGCGCA	0.349
CCGATTTC	-0.121
AGGGGCTG	-0.271
ATTACGAG	0.235
TCTACAGA	-0.0513
AAGGAGGG	-0.0908
TATCACCA	0.123
CTGTCATC	0.186
ACAAGTTG	-0.0486

Sequence	PBM E-score
GGTGGAGA	-0.338
AAATGATG	0.332
ACCGTCGG	-0.194
AACATCAC	0.295
ATAAAAGG	0.0584
GGACGGCA	0.25
CGACGGAA	-0.188
ACTGGGGG	-0.426
CGTCAATC	0.337
CATTACGA	0.205
AATCCCTC	-0.0193
AAAAGTGA	0.306
CTTGTTAC	0.0412
AGATTACC	0.144
CCATGACC	0.0749
GGAGGCGA	-0.154
ACGTAAAC	0.31
AAATGATA	0.304
AACAGAAC	0.032
CTTAATGC	0.142
AGTGACGC	0.438
AGTCACAC	0.00702
AGGTCACG	0.0374
GTAGTGAC	0.332
GGCAGGCA	-0.193

Sequence	PBM E-score
ATAGAAGG	-0.208
GGGACATA	-0.0929
AATAATAG	0.209
AATCAGAA	0.00689
CAATTGTC	0.0392
ATATTACA	0.248
AATTAAAA	0.187
AAATTATC	0.308
ATTGGCGC	0.0493
CTGACACA	0.0411
GGTACGTA	0.136
ATGATGAG	0.232
CCGTCAGG	-0.107
CCAATTGG	-0.0187
GAGCCTCC	-0.278
ACTATCCG	0.0433
TCGTCAAA	0.195
ACGCTCCG	-0.119
TCGACACA	0.108
CTCACGTA	-0.00865
ACTGTCAT	0.0752
GGGAAAGA	-0.0768
GGTCACTA	0.0296
ACCTTTGA	-0.156
CGATGAAC	-0.0118

Sequence	PBM E-score
GATACCGC	-0.0789
AGAGTCAT	-0.0245
GTTGCCGA	0.0213
ATTTTACC	0.264
CGACGCCA	0.00886
AGACGTCC	-0.00823
CGTGTGGA	-0.153
CTCAGTGA	0.0623
AGCTTTTC	-0.00677
AATGATAG	0.174
ACGTCAGC	0.482
AAATTAAT	0.248
ATGTCTTC	-0.153
CATAATAA	0.267
ACCGTAAC	-0.0255
AATAATTG	0.121
GTCTCCAA	-0.00606
GCACGGCC	0.23
GCGGTGAA	0.0906
ACATAATC	0.267
ATACATAT	0.337
GATAATTA	0.322
ACACGTAC	-0.0236
GCTGATGA	0.278
CCAGTGTC	-0.108

Sequence	PBM E-score
CCCGCCGC	0.126
ACGTCACC	0.496
AAAAAAAA	0.317
AATTTTAA	0.25
AGCCGCAA	-0.127
CGCTGACA	0.166
ATGCGTCG	0.0508
AGTCACTC	-0.033
TGACCTAA	0.362
CAAACTTC	0.177
ACGGCATC	0.375
CGTGACTC	-0.1
CCCTGAGA	-0.247
ACATCCGT	0.0894
AGTCACGA	0.0257
AAGCCGTA	0.173
GCTGTCAC	0.0464
AAGTAAAT	0.214
CTGATTAA	0.161
ATACAGAC	0.128
CACTTACA	0.173
ATATCATG	0.19
AAAAATTA	0.333
GAGTTGGA	-0.0506
TACGTCCA	0.0953

Sequence	PBM E-score
AGGTATTC	0.0784
AAATTAGT	0.29
TACGTCTA	0.188
ATCGACCA	-0.228
AGCTATGA	0.101
ACATAATA	0.345
ATTAGGTA	0.261
CGCAGTAG	-0.101
ATTGCGTG	0.154
CGAGCTCA	-0.0803
ACGTCATC	0.497
ACGGCGCG	0.381
CCGTAAGC	-0.0303
ACGACACG	0.0167
TAACTACA	0.0421
CGGAAATA	0.155
CAAGGATC	-0.012
TATCGTCA	0.397
ATTGGTCG	0.069
TAATATTA	0.391
ATGACGTG	0.491
CAGGGTGG	-0.23
CAAGCGAG	-0.00525
ATCACTCA	0.138
GGCGTCTA	0.0648

Sequence	PBM E-score
AAGTTAAT	0.213
CATTTTAC	0.273
ACACGTAA	0.366
ACCGTCAA	0.159
AGTATGAC	0.354
CAATTACG	0.346
ATCCCGGA	-0.249
CGAATGAA	0.0688
CCACACTA	0.149
CATCTGAA	0.037
ACTGTCAC	0.141
ACTGACGG	0.105
ACTGATAT	0.109
CCGGCGCG	-0.0219
CCTGCGCG	-0.0722
ACGTAACA	0.386
ACGCCCGT	-0.0034
GACGGCAC	0.23
GTATGTCA	0.422
AGGCGCCA	0.0572
TAACCCTA	-0.197
GACGTCCA	0.276
AGCCGACC	-0.292
GTCACTGA	0.281
ATGTAATA	0.415

Sequence	PBM E-score
GGGTCAGA	-0.219
GGACGTCA	0.468
AGCGTCCT	-0.276
GACATCCC	-0.0212
ACGACGTG	0.061
ACGCCGTA	0.349
CACGGCAC	0.356
CAGCTGCC	-0.146
ACAATGAC	0.336
CTTCCTTC	-0.24
TCCTTGAA	-0.0366
CTTCCTCC	-0.235
GCACGTCC	-0.0855
AGGACGCC	-0.147
GACAGAAA	0.311
AACCTAAT	-0.0438
CCGGCCAA	-0.232
CGGTGACC	0.115
CAATTAGG	0.0223
